The values below come from PubChem BioAssay (NCATS).

Assay [1] has as its target Calcium and integrin-binding protein 1 (Homo sapiens) (UniProt Q99828). Description: Primary qHTS for Identification of Calcium Integrin Binding Protein 1 (CIB1) Competitor (AID 1508620).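 Note: GST tagged CIB1 binding a fluorescein labelled alphaIIb integrin peptide tracer; top concentration of the series differs between compounds.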 The note with it: CIB1-GST / FITC-alphaIIb peptide fluorescence polarization; series mostly up to 57.7 µM. A digest of the protocol: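 Fluorescence polarization competition: CIB1-GST (1 uM final) preincubated with compound 15 min at room temperature, then FITC-labeled alphaIIb peptide (100 nM final) added for another 15 min. Polarization read at Ex 480/Em 540.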

The nature of assay [2]: Primary qHTS for small molecule stabilizers of the endoplasmic reticulum resident proteome: Secreted ER Calcium Modulated Protein (SERCaMP) assay (AID 1508630). The note with it: SH-SY5Y GLuc-SERCaMP (Gaussia luciferase released on ER calcium loss) secretion, thapsigargin, luminescence; series mostly up to 38.4 µM. A digest of the protocol:
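GLuc-SERCaMP-expressing SH-SY5Y cells, pretreated 16 h with compound, are challenged with thapsigargin to empty ER calcium stores; after 4 h, coelenterazine is added directly to the medium and luminescence is imaged.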
On the technique in general: In qHTS, concentration-response curves come from the screen itself.

The nature of assay [3]: Primary qHTS for inhibitors of nuclear receptor binding SET domain protein 2 (NSD2) in an isogenic RCH-ACV NSD2 p.E1099K mutant (9B) (AID 1645876). Note: nearly all actives have a fitted effect of over 70% in size. Note: potency is the fitted concentration of half-maximal effect. The note with it: RCH-ACV NSD2 E1099K (9B) viability, CellTiter-Glo, 72 h; series mostly up to 44.9 µM.
For assay [4], the target named is Cytochrome P450 2C9 (Homo sapiens) (UniProt P11712). The experiment in a line: Cytochrome P450 family 2 subfamily C member 9 (CYP2C9) small molecule antagonists: luciferase biochemical (cell-free) qHTS assay (AID 1645842; active = well fitted curve in the direction sought with a large enough effect in the repeat runs; an effect the other way counts as inactive or inconclusive; note: nearly all actives have a fitted effect of over 55% in size; note: potency is the fitted concentration of half-maximal effect). The conditions noted are these: P450-Glo CYP2C9 enzyme assay, luciferin luminescence; series mostly up to 57.4 µM. A digest of the protocol:
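Luminescence, after 20 min with luciferin detection reagent, reflected CYP2C9 turnover during a 1 h NADPH-driven reaction at 37C. Enzyme-substrate mix contained 0.4% bovine serum albumin and was preincubated with compound 10 min at room temperature.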

The nature of assay [5]: Primary qHTS for inhibitors of nuclear receptor binding SET domain protein 2 (NSD2) in an RCH-ACV wild type WT cells (2C) (AID 1645877). Note: nearly all actives have a fitted effect of over 70% in size. Note: potency is the fitted concentration of half-maximal effect. The note with it: RCH-ACV (leukaemia line) NSD2 WT (2C) viability, CellTiter-Glo, 72 h; series mostly up to 44.9 µM.
Assay [6] has as its target Cytochrome P450 2D6 (Homo sapiens) (UniProt P10635). Description: Cytochrome P450 family 2 subfamily D member 6 (CYP2D6) small molecule antagonists: luciferase biochemical (cell-free) qHTS assay (AID 1645840; active = well fitted curve in the direction sought with a large enough effect in the repeat runs; an effect the other way counts as inactive or inconclusive; note: nearly all actives have a fitted effect of over 55% in size; note: potency is the fitted concentration of half-maximal effect). The conditions noted are these: P450-Glo CYP2D6 enzyme, luciferin luminescence, 1 h; series mostly up to 57.4 µM. An outline of the steps: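 P450-Glo luminescent screen: recombinant CYP2D6 enzyme–proluciferin substrate mix preincubated with compound 10 min at room temperature, then NADPH regeneration added for 1 h at room temperature. Detection reagent added for 20 min; luciferin light read as relative luminescence units.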

Inconclusive results are not listed. Calls of active or inactive are those of the source. Unless noted, calls come from the whole dose curve; as a rule, active = well fitted curve in the direction sought with a large enough effect; inconclusive = small, poorly fitted or top-dose-only effect, or another doubt; inactive = no such curve, though single readings can be large; an effect the other way counts as inactive or inconclusive.

Chain of Cytochrome P450 2C9 (Homo sapiens) (P11712 whole entry, looked up): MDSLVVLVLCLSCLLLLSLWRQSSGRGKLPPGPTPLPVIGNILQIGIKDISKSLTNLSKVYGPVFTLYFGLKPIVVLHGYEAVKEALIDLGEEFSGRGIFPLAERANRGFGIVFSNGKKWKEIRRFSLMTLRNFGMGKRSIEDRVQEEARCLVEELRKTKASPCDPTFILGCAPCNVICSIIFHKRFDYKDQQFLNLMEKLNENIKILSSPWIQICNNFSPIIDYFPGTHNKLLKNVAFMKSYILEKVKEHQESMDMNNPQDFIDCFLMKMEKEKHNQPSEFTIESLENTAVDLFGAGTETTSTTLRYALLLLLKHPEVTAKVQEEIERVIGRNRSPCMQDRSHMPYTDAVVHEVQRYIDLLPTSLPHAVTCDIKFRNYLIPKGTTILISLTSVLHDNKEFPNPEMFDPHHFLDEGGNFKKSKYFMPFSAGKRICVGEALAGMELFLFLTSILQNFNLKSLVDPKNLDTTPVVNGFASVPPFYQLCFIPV
Chain of Calcium and integrin-binding protein 1 (Homo sapiens) (Q99828 whole entry, looked up): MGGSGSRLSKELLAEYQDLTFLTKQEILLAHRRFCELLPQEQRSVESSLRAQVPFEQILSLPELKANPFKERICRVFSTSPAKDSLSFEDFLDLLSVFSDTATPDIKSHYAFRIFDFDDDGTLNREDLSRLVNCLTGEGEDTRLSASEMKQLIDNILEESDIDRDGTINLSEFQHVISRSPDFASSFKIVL
Chain of Cytochrome P450 2D6 (Homo sapiens) (P10635 whole entry, looked up): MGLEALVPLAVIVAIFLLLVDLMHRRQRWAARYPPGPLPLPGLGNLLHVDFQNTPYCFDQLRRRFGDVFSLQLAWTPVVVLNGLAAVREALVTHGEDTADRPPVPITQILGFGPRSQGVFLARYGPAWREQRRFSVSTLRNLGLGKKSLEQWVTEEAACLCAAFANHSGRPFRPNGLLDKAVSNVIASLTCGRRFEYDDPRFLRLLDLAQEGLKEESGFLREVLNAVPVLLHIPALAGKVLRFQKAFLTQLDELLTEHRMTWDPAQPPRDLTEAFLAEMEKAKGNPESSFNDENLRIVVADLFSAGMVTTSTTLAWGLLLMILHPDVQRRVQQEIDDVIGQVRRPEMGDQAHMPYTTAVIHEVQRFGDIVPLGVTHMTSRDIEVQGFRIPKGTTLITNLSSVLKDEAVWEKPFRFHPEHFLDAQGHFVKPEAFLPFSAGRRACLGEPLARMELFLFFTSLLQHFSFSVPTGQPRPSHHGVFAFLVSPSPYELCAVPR

Take `CC(=O)Nc1cccc(-n2c(=O)n(C3CC3)c(=O)c3c(Nc4ccc(I)cc4F)n(C)c(=O)c(C)c32)c1`: the Potency result in assay [1], in assay [2] and in assay [3] was “inactive” each time.
In the case of `CNC(=O)c1cc(Oc2ccc(NC(=O)Nc3ccc(Cl)c(C(F)(F)F)c3)c(F)c2)ccn1`, the Potency result in assay [1] and in assay [2] was “inactive” throughout. Further, the Potency is 9.52 µM (active) in assay [4], 14.5 µM (active) in assay [3] and 18.3 µM (active) in assay [5].
On to `N#Cc1ccc(Oc2ccc3c(c2)COB3O)cc1`, for which the Potency result in assay [1] and in assay [2] was “inactive” each time. Further, the Potency is 5.9 µM (active) in assay [3] and 6.61 µM (active) in assay [5].
In the case of `O=C(c1ccc(C(=O)N2CCC(N3CCCC3)CC2)c(Nc2ccccc2)c1)N1CCC(N2CCCC2)CC1`, the Potency entry in assay [1], in assay [2], in assay [4], in assay [3] and in assay [5] was “inactive” in each case.
Consider `Nc1ncnc2c1c(-c1cccc(OCc3ccccc3)c1)cn2C1CC(CN2CCC2)C1` (centres undefined), for which the Potency result in assay [1] and in assay [2] was “inactive” in each case. The Potency in assay [6] was 12 µM (active); in assay [3] it was 4.59 µM (active); in assay [5], 2.9 µM (active).
With `COc1ccc(CCC(=O)Nc2nc3ccc(Cl)cc3s2)cc1OC`, the Potency entry in assay [1], in assay [2], in assay [6], in assay [3] and in assay [5] was “inactive” in each case. The Potency in assay [4] was 6.01 µM (active).
As to `NCc1c[nH]c(=S)n1[C@H]1CCc2c(F)cc(F)cc2C1`, the Potency result in assay [1], in assay [2], in assay [3] and in assay [5] was “inactive” in each case.
For the compound `CC(C)C[C@@H](N)[C@H](O)C(=O)N[C@H](C(=O)N[C@H](C(=O)N[C@@H](CC(=O)O)C(=O)O)C(C)C)C(C)C`, the Potency result in assay [1], in assay [2], in assay [3] and in assay [5] was “inactive” each time.
As to `CCC(=O)NCC[C@@H]1CCc2ccc3c(c21)CCO3`, the Potency entry in assay [1], in assay [2], in assay [3] and in assay [5] was “inactive” throughout.
Take `O=C1NC(=O)C(c2cnc3ccccn23)=C1c1cn2c3c(cccc13)CN(C(=O)N1CCOCC1)CC2`: the Potency result in assay [1] and in assay [2] was “inactive” each time. Moreover, the Potency in assay [3] and in assay [5] was 0.0148 µM (active) each time.
